High-throughput results from PubChem BioAssay.
This is a sample that favours compounds with a hit; in the whole collection about 9% have one here.
HPGD block: qHTS Assay for Inhibitors of HPGD (15-Hydroxyprostaglandin Dehydrogenase); 15-hydroxyprostaglandin dehydrogenase [NAD(+)] (Homo sapiens), P15428; Potency, µM, for inactives: at the top dose activity change, negative = inhibition, actives largely listed as inhibitors; purified HPGD, NADH fluorescence kinetic, PGE2 substrate; 4.3% of 150,000 active; AID 894, 2007; note: potency is the fitted concentration of half-maximal effect
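20 nM HPGD preincubated 15 min at room temperature with compound in 50 mM Tris-HCl pH 8, 0.01% Tween 20. Started with 1 mM NAD+ and 30 uM prostaglandin E2; NADH fluorescence (360/450 nm) read 5 times over 30-s intervals, last minus first.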
IMPase inh: qHTS Assay for Identifying the Cell-Membrane Permeable IMPase Inhibitors | Inositol monophosphatase 1 (Rattus norvegicus), P97697 | inhibition (IP1 accumulation), % at 46.1 µM | 120,000 tested, under 10 active | CHO-M1 cells, IP1 accumulation, HTRF TR-FRET ratio; active = well fitted curve in the direction sought with a large enough effect in the signal ratio, not every such curve was filed as active; inconclusive = small, poorly fitted or top-dose-only effect, or a change in a side signal; inactive = no such curve, though single readings can be large or run the other way; the % refers to the signal ratio;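 note: cells stimulated with carbachol in lithium chloride buffer; plate controls were DMSO basal wells for no effect and reference inhibitor wells for full effect; higher means more IMPase inhibition seen as more IP1 and lower FRET ratio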
Target sequence (P97697 whole entry, looked up): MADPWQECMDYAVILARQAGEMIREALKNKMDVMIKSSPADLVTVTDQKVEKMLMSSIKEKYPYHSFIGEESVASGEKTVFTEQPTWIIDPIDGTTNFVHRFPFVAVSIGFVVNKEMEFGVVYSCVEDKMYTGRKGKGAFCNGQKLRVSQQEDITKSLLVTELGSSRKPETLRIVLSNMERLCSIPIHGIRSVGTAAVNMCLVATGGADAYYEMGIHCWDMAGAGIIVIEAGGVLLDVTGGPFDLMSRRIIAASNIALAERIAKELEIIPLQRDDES
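Elevated IP1 in lysates lowers TR-FRET signal (665/620 ratio and 620 channel reported). Cells were CHO-M1, given carbachol (50 uM as added) plus 50mM LiCl, pH 7.4, 30 min, 37C; compounds titrated up to 46 uM; AC50 by Hill equation.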
ALDH1A1 inh: qHTS Assay for Inhibitors of Aldehyde Dehydrogenase 1 (ALDH1A1); Purified ALDH1A1, NADH fluorescence, propionaldehyde substrate; 7.3% of 220,000 active; Potency, µM (series often up to 75.3 µM), for inactives: at the highest dose activity, negative = inhibition, hits mostly inhibitors; Aldehyde dehydrogenase 1A1 (Homo sapiens), P00352; AID 1030, 2008;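 note: potency is the fitted concentration of half-maximal effect; plate controls were no enzyme wells and a reference inhibitor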
* marks the source's active call; other numbers are inactive results; u = inconclusive; x = not tested or not shown; [ ] = remark or other dose. Unless noted, calls come from the whole dose curve; as a rule, active = well fitted inhibition curve with a large enough effect (not every such curve was filed as active); inconclusive = small, poorly fitted or top-dose-only effect, or another doubt; inactive = no such curve, though single readings can be large or run the other way. Unless noted, % is set by controls: 0 for no effect and ±100 for the full control effect.

SMILES	HPGD block	IMPase inh	ALDH1A1 inh
O=C(c1nnc(Cc2ccc(Cl)cc2)o1)N1CCc2ccccc2C1	-19%	x	u
CCCCCC(C)NC(=S)NC(=O)c1cc(S(=O)(=O)N2CCOCC2)ccc1C (stereo not given)	-15%	x	u
CC(C(=O)Nc1cccc(S(=O)(=O)N2CCOCC2)c1)N1CCN(C/C=C/c2ccccc2)CC1 (stereo not given)	x	x	8%
NC(CO)C(=O)NNCc1ccc(O)c(O)c1O (stereo not given)	-9%	x	3.4µM*
O=C(NC1CCCC1)C(c1cccnc1)N(C(=O)c1csnn1)C1CCCC1 (stereo not given)	5%	0	u
O=C(CN1CCN(c2ccc(Cl)cc2)CC1)c1ccc2c(c1)OCO2	-7%	5	8.9µM*
CCCC(=O)NCCc1c2n(c3ccc(OC)cc13)Cc1ccccc1-2	u	-7	u
O=C1c2ccccc2C(=O)c2cc(NC(=O)C3CC3)ccc21	-3%	-3	u
CCCCS(=O)(=O)N1CCc2nc(COc3ccccc3)c3c(c2C1)CO[C@@H](C)C3	-5%	x	2%[13.5 µM]
CCOc1cc(CNc2ccc(N3CCCC3)cc2)cc(Cl)c1OC	-13%	x	32µM*
CCCC(=O)Nc1sc2c(c1C#N)CCCC2	-15%	0	u
COc1ccc(CCCC(=O)Nc2ccc(F)cc2)cc1	-18%	x	-9%
CCCCNC(=O)CS(=O)Cc1nc(-c2cccs2)oc1C (stereo not given)	-12%	3	-13%
C[C@]12CC[C@H]3c4ccc(O)cc4CC[C@@H]3[C@H]1CC[C@@H]2OC(=O)CCC1CCCC1	-10%	x	10%[13.5 µM]
CCCCCCCN1N=C(C)C(C(=O)c2ccccc2)C1=O (stereo not given)	0%	-4	-4%
COc1ccc(C2CC(c3ccccc3)=NN2C(=S)Nc2ccccc2)cc1 (stereo not given)	x	x	-13%
CC(C)Sc1nnc(NC(=O)C2CC2)s1	-26%	15	0.05µM*
Cc1ccc2nc(C)c(C(=O)N/N=C/c3cccs3)n2c1	-11%	x	u
CC(C)=CCN1CCN(Cc2nc(-c3ccccc3)cs2)CC1CCO (stereo not given)	x	x	-13%
CC1=C(C(=O)N(C)C)C(c2ccc(N3CCOCC3)cc2)NC(=O)N1 (stereo not given)	x	x	-1%
CN(C)S(=O)(=O)c1cc(C(=O)O)c(NC2CCCCC2)cc1Cl	-24%	1	u
O=C(O)[C@@H](O)c1ccc(F)cc1	-4%	x	1%[13.5 µM]
O=C(Oc1ccccc1)N1CCC2(CC1)CN(c1ccncc1)C2	-3%	x	-14%
CN(C)CCCC1(c2ccc(F)cc2)OCc2cc(C#N)ccc21 (stereo not given)	0%	x	u
CCN(CC)C(=O)CC(c1ccc(F)cc1)c1ccco1 (stereo not given)	20µM*	4	u
SMILES	HPGD block	IMPase inh	ALDH1A1 inh
CC(=O)c1ccc(-n2c(SCC(=O)c3c[nH]c4ccccc34)nc3ccccc3c2=O)cc1	28µM*	u	17%
CCN1C(=O)[C@H]2[C@H]3[C@H](O)[C@H](O)C/C(=N/OC)[C@@H]3CC[C@@H]2C1=O	x	x	-15%[13.5 µM]
O=C(C1CCCCC1)N1CC(=O)N2CCc3ccccc3[C@@H]2C1	-9%	1[20.6 µM]	u
CCCCNCC1C(Oc2ccc(Cl)cc2)C(=O)N1c1ccccc1C (stereo not given)	x	x	-10%
CCc1cc2c(=O)n(Cc3ccco3)c(SCC(=O)N(C)C3CCS(=O)(=O)C3)nc2s1 (stereo not given)	x	x	10µM*
CCN(CC)S(=O)(=O)c1ccc(N=Cc2c(C)c(C#N)c(=O)n(C)c2O)cc1	-21%	x	u
CC1CCN(Cc2c(O)ccc3c2O/C(=C\c2ccco2)C3=O)CC1	-18%	x	25µM*
O=C(c1ccccc1)N1CCCCC(Sc2nnnn2-c2ccccc2)C1=O (stereo not given)	-11%	-7	3.5µM*
Cc1cc2ccc(=O)oc2cc1OC[C@@H](O)C(C)(C)O	u	-10	u
Cc1ccc(Nc2nc(N)nc(CN3CCN(C(=O)c4ccco4)CC3)n2)cc1Cl	-25%	1	7.9µM*
COc1ccccc1OC(=O)c1ccc(SC)cc1OC	-9%	1	1%
CC1CCN(C(=O)Cn2cc(SCC(=O)NCC3CCCO3)c3ccccc32)CC1 (stereo not given)	x	x	-4%
COc1ccc(C2C(C(=O)c3ccccc3)N3c4ccccc4C=CC3C2[N+](=O)[O-])cc1 (stereo not given)	x	x	25µM*
COc1cc(OC)cc(-c2nnc(SCc3cccc(C(=O)O)c3)o2)c1	11µM*	-3	-13%
Cc1cc(-c2n[nH]c(=S)n2/N=C/c2ccc(Cl)c([N+](=O)[O-])c2)n[nH]1	7.9µM*	x	14µM*
COc1ccc(S(=O)(=O)N(C)CC(=O)O)cc1C	1%	x	5%
Cc1c(-c2ccc(Cl)cc2)noc1C1CCN(CCc2ccccc2)CC1	0%	7	3%
